Measurements as given in PubChem BioAssay (Tox21).
Values joined by “and” are separate entries in the source; they are usually repeats but may differ in a detail not shown here. Identical values can stand only once. Results filed as inconclusive are left out. Where a call stands in place of a potency, no number is given. Unmarked numbers belong to inactive results. Active and inactive are the calls of the source. The call rests on the fitted dose curve; in most records, active means well fitted activation curve with a large enough effect in the repeat runs; inconclusive means weak or mixed curves; inactive means flat fitted curve, though single readings scatter.

Experiment: A CellTox Green Cytotoxicity Assay to monitor cytotoxicity in HepG2 cells - 40 hour (AID 1224879); further: nearly all actives have a fitted effect of over 40% in size
Settings: CellTox Green fluorescence; series mostly up to 76.8 µM
Source text: National Center for Advancing Translational Sciences [NCATS]
NIH Chemical Genomics Center [NCGC]
U.S. Environmental Protection Agency [EPA]
National Institutes of Environmental Health Sciences [NIEHS]
National Toxicology Program [NTP]
Cell-based models are critical for drug discovery. Determining the natural cytotoxic effects resulting from test compounds is an essential research activity. A CellTox Green Cytotoxicity Assay to monitor cytotoxicity in real time of continues cell culture during 40 hours of the compound treatment was used to screen Tox21 10K library compounds in HepG2 cells. CellTox Green Cytotoxicity Assay is a nonlytic, homogeneous, biofluorescent method to measure cytotoxicity in cell culture after experimental manipulation. The assay system uses a proprietary asymmetric cyanine dye that is excluded from viable cells but preferentially stains the dead cell's DNA. […] Viable cells produce no appreciable increases in fluorescence. Therefore, the fluorescence signal produced by the binding interaction with dead cell DNA is proportional to cytotoxicity.
The mixture of HepG2 cell suspension and reagents were dispensed at 600cells/6 ul/well in 1536-well tissue culture treated black solid bottom plates using a Multidrop dispenser. After the assay plates were incubated at a 37 C/5% CO2 incubator for 5 hours, 23 nL of compounds dissolved in DMSO, positive and negative controls was transferred to the assay plate by a pintool work station. The plates were incubated at 37 C for 40 hours. The fluorescence intensity were measured at 0h, 8h, 16h, 24h, 32h and 40h time points using ViewLux plate reader during compound treatment.
Potency means the concentration at half of the fitted maximal effect.

Q: With `CCCCCCCCCC[N+](C)(C)CCCCCCCCCC` as the compound, how does the Potency read?
A: 8.71 µM (active)

Q: With `C[C@H]1CC[C@@H]2[C@@H](C)[C@H]3[C@H](C[C@H]4[C@@H]5CC=C6CC(O[C@@H]7O[C@H](CO)[C@H](O)[C@H](O[C@@H]8O[C@H](CO)[C@@H](O)[C@H](O)[C@H]8O)[C@H]7O[C@H]7O[C@@H](C)[C@H](O)[C@@H](O)[C@H]7O)CC[C@]6(C)[C@H]5CC[C@]34C)N2C1` (stereo not given in full) as the compound, how does the Potency read?
A: 22.6 µM (active)

Q: With `Oc1ccc(C(=C(Cl)Cl)c2ccc(O)cc2)cc1` as the compound, how does the Potency read?
A: inactive

Q: For `CN(C)C(=S)S`, which Potency is on record?
A: 15.8 µM (active) and 4.86 µM (active) and 11 µM (active)

Q: For `COc1cc(C=O)cc2c1[C@H](COC(N)=O)[C@]1(OC(C)=O)ON2C[C@H]2[C@@H]1N2C(C)=O`, which Potency is on record?
A: 0.0776 µM (active)

Q: With `Nc1ccc(Cl)cc1C(=O)c1ccccc1` as the compound, how does the Potency read?
A: inactive

Q: With `CCOc1cc(C(C)(C)C)ccc1C1COC(c2c(F)cccc2F)=N1` (stereo not given) as the compound, how does the Potency read?
A: inactive

Q: For `CC(=O)[O-].[Tl+]`, which Potency is on record?
A: inactive

Q: For `C[C@H]1O[C@@H](O[C@H]2[C@@H](O)C[C@H](O[C@H]3[C@@H](O)C[C@H](O[C@H]4CC[C@@]5(C)[C@H](CC[C@@H]6[C@@H]5CC[C@]5(C)[C@@H](C7=CC(=O)OC7)CC[C@]65O)C4)O[C@@H]3C)O[C@@H]2C)C[C@H](O)[C@@H]1O`, which Potency is on record?
A: inactive

Q: With `Clc1ccc(COC(Cn2ccnc2)c2ccc(Cl)cc2Cl)cc1` (stereo not given) as the compound, how does the Potency read?
A: 45.7 µM (active) and 54.7 µM (active) and 16.9 µM (active)

Q: Which Potency does the source give for `COc1ccc(/C(=C/C(=O)N2CCOCC2)c2ccc(Cl)cc2)cc1OC` here?
A: inactive

Q: For `O=C/C(Cl)=C(/Cl)C(=O)O`, which Potency is on record?
A: 48.9 µM (active)

Q: Which Potency does the source give for `COC12CC[C@@]3(C[C@@H]1C(C)(O)C(C)(C)C)[C@H]1Cc4ccc(O)c5c4[C@@]3(CCN1CC1CC1)[C@H]2O5` (stereo not given in full) here?
A: 24.4 µM (active)

Q: With `C[C@@H](Oc1ccc(Cl)cc1Cl)C(=O)O` as the compound, how does the Potency read?
A: inactive

Q: With `Clc1ccc(CO/N=C(\Cn2ccnc2)c2ccc(Cl)cc2Cl)c(Cl)c1` as the compound, how does the Potency read?
A: 26.8 µM (active)

Q: With `N#CC(Cl)Cl` as the compound, how does the Potency read?
A: 1.2 µM (active)

Q: With `CC(C)(C)C(O)/C(=C\c1ccc(Cl)cc1Cl)n1cncn1` (stereo not given) as the compound, how does the Potency read?
A: 52.8 µM (active)

Q: For `Oc1c(Cl)c(Cl)cc(Cl)c1Cl`, which Potency is on record?
A: inactive

Q: For `CN(C)c1ccc(N=Nc2ccccc2)cc1`, which Potency is on record?
A: inactive

Q: Which Potency does the source give for `CCCCOP(=O)(CCCC)OCCCC` here?
A: inactive

Q: Which Potency does the source give for `O=c1[nH]c2ccccc2n1CCCN1CCC(n2c(=O)[nH]c3cc(Cl)ccc32)CC1` here?
A: 23.9 µM (active)

Q: For `Cc1ccc(CCl)cc1`, which Potency is on record?
A: inactive

Q: With `NC(=O)c1ccc(N)nc1` as the compound, how does the Potency read?
A: inactive

Q: Which Potency does the source give for `CC(=O)O[C@H]1CC[C@@]2(C)C(=CC[C@@H]3[C@@H]2CC[C@]2(C)C(=O)CC[C@@H]32)C1` here?
A: inactive

Q: With `Oc1ccc(C2(c3ccc(O)cc3)c3ccccc3-c3ccccc32)cc1` as the compound, how does the Potency read?
A: 61.6 µM (active)

Q: Which Potency does the source give for `O=C(CCl)C(Cl)Cl` here?
A: 49.4 µM (active)

Q: With `CC(C)C(=O)Cl` as the compound, how does the Potency read?
A: inactive

Q: With `CC(C)[C@H](C(=O)O[C@H](C#N)c1cccc(Oc2ccccc2)c1)c1ccc(Cl)cc1` as the compound, how does the Potency read?
A: inactive

Q: With `O=c1c(C2CC(c3ccc(-c4ccc(Br)cc4)cc3)Cc3ccccc32)c(O)sc2ccccc12` (stereo not given) as the compound, how does the Potency read?
A: inactive

Q: For `Brc1c(Br)c(Br)c(Oc2c(Br)c(Br)c(Br)c(Br)c2Br)c(Br)c1Br`, which cytotoxicity increase is on record?
A: 1.89% [at 15.8 µM]

Q: Which Potency does the source give for `Oc1ccc(C(c2ccc(O)cc2)(C(F)(F)F)C(F)(F)F)cc1` here?
A: 54.7 µM (active) and 54.9 µM (active)

Q: With `CC[C@H]1C[C@@H]2C[C@H]3c4[nH]c5ccc(OC)cc5c4CCN(C2)[C@@H]13` as the compound, how does the Potency read?
A: 54 µM (active)

Q: With `CCOC(=O)C1(c2ccccc2)CCN(CCC(C#N)(c2ccccc2)c2ccccc2)CC1` as the compound, how does the Potency read?
A: inactive

Q: With `COS(=O)(=O)c1ccc(C)cc1` as the compound, how does the Potency read?
A: inactive

Q: With `FC(F)(F)c1cccc(C2=CCN(CCc3ccc4ccccc4c3)CC2)c1` as the compound, how does the Potency read?
A: inactive

Q: Which Potency does the source give for `BrC(Br)Br` here?
A: inactive

Q: With `CN(CCCC(O)c1cccnc1)N=O` (stereo not given) as the compound, how does the Potency read?
A: inactive

Q: Which Potency does the source give for `CC(C)CCCCCCCOP(=O)(Oc1ccccc1)Oc1ccccc1` here?
A: inactive

Q: Which Potency does the source give for `SCc1ccco1` here?
A: inactive

Q: For `Oc1ccc2ccc3cccc4ccc1c2c34`, which Potency is on record?
A: 54.9 µM (active)
